From PubChem BioAssay AID602358 (National Center for Advancing Translational Sciences (NCATS), 2012)
Records with an inconclusive call do not appear. Calls of active or inactive are those of the source. Calls come from the whole dose curve; as a rule, active = well fitted inhibition curve with a large enough effect; inconclusive = small, poorly fitted or top-dose-only effect; inactive = flat fitted curve, though single readings scatter.

target: Luciferin 4-monooxygenase (Photinus pyralis) (UniProt P08659); assay: FLuc inhibitory activity for the follow-up compounds in a biochemical assay with Km concentrations of substrate and 500microM CoASH; settings: purified FLuc, Km substrates + 500 uM CoASH, luminescence; series mostly up to 57.5 µM
Sequence (P08659 whole entry, looked up): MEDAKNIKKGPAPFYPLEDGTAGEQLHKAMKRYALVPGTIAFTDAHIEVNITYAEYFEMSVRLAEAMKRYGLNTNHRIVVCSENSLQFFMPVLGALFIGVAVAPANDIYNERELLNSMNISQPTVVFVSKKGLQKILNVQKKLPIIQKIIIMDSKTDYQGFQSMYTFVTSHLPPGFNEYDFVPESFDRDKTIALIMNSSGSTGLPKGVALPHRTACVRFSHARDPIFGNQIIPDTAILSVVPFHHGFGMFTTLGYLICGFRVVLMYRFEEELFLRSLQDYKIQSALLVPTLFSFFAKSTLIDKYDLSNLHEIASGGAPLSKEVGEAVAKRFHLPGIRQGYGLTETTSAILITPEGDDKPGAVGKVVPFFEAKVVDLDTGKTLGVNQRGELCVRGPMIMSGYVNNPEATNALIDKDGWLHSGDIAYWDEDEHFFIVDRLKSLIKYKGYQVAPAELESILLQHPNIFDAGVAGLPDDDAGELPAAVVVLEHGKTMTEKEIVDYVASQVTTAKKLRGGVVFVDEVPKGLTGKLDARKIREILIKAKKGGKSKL
Text: NCGC Assay Overview: Firefly (Photinus pyralis) luciferase is one of the most commonly used transcriptional reporters. It is considered one of the more dynamically responsive reporters - that is, responsive to changes in reporter transcription - as it requires no post-translational modifications and is enzymatically active directly after protein synthesis (Wood, 1998). With no endogenous expression in mammalian cells and without the requirement of external excitation, it offers very little background signal, thus generally providing excellent signal to background for most assays. Previous profiling work to determine the prevalence of compounds that affect FLuc enzymatic activity (PubChem AID 411) identified that ~3% of the MLSMR library (then at ~72K) inhibited FLuc. […] Of the compounds identified in this profile that inhibited FLuc, 151 compounds were selected for further analysis, in an effort to better understand their mode of inhibiting FLuc. The assay described here was to determine the activity of the compounds in an FLuc assay that contained KM concentrations of substrates and 500uM CoASH.
NCGC Assay Protocol Summary: Reagents: 50mM Tris acetate, pH 7.5; 10mM Mg acetate; 10uM D-luciferin (Sigma #L9504); 10uM ATP; 0.01% Tween-20; 0.05% BSA; 10nM P. pyralis luciferase (Sigma #L9506); 500 uM CoASH Control compounds used were two known firefly luciferase inhibitors (3-(5-(3-chlorophenyl)-1,2,4-oxadiazol-3-yl)benzoic acid and 5-(2-fluorophenyl)-3-phenyl-1,2,4-oxadiazole), and DMSO. Three microliters containing firefly luciferase substrates in buffer (final concentrations: 50mM Tris acetate, pH 7.5, 10mM Mg acetate, 0.01% Tween-20, 0.05% BSA, 10uM D-luciferin, 10uM ATP, and 500 uM CoASH) are dispensed into each well of a Greiner white, solid-bottom 1536-well format plate using a flying reagent dispenser (FRD). These assay plates were then treated with 23nL of compound or DMSO using a Kalypsys pin tool, which allows for delivery of a 12-point intraplate titration of each compound to the assay plate (quantitative HTS), with a final compound concentrations ranging from approximately ~60uM to 0.3nM. One microliter of firefly luciferase in 500mM Tris-acetate buffer was then delivered by FRD to each well for a final enzyme concentration of 10nM. Luciferase activity was then measured using a ViewLux CCD imager (PerkinElmer), with an average exposure time of 2-30 seconds (2X binning, medium/high gain).

Potency, active:
O=C(Nc1ccccc1C(=O)O)c1ccc(Cl)c(S(=O)(=O)N2CCOCC2)c1 5800 nM
CCOc1ccc2nc(NC(=O)Cc3cccs3)sc2c1 5800 nM
COc1ccc(C(=O)Nc2ccccc2C(=O)Nc2ccccc2C(=O)O)cc1 116 nM
CC(C)C(=O)Nc1cccc(C(=O)Nc2ccccc2C(=O)O)c1 7300 nM
O=C(COC(=O)c1ccccc1[N+](=O)[O-])c1ccc2c(c1)OCO2 2.3 nM
O=C(O)c1ccccc1NC(=O)c1ccccc1Nc1ccccc1 9190 nM
Nc1ccccc1-c1nc2ccccc2s1 3260 nM
O=C(Nc1ccc(-c2nc3ccccc3s2)cc1)C1=COCCO1 25.9 nM
Cc1ccc(C(=O)O/N=C(\N)c2ccccn2)cc1 9.2 nM
CCOc1ccc(C(=O)Nc2cccc(C(=O)O)c2)cc1Cl 919 nM
Cc1c(C)c2ccc(OCC(=O)Nc3ccccn3)c(C)c2oc1=O 4.1 nM
COc1ccc2nc(NC(=O)c3ccccc3C(=O)O)sc2c1 6510 nM
O=C(Cc1ccc(Cl)cc1)Nc1cccc(C(=O)Nc2ccccc2C(=O)O)c1 25900 nM
Cc1ccc2sc(-c3ccc(N)cc3)nc2c1 41.1 nM
Nc1cccc(-c2nc3ccc(N)cc3s2)c1 146 nM
O=C(O)c1ccc(NC(=O)c2ccccc2NC(=O)c2cccc(Br)c2)cc1 7300 nM
Nc1ccc(-c2nc3ccc(C(=O)O)cc3s2)cc1 146 nM
O=C(Nc1ccccc1C(=O)O)c1ccc(NC(=O)C2CCCO2)cc1 (stereo not given) 5800 nM
Nc1ccc2nc(-c3ccc(O)cc3)sc2c1 146 nM
COc1ccc2nc(NC(=O)c3cnccn3)sc2c1 919 nM
COc1cccc(-c2nc3ccccc3s2)c1 517 nM
COc1ccc2nc(NC(=O)c3ccc([N+](=O)[O-])o3)sc2c1 1160 nM
O=C(Nc1ccccc1C(=O)O)c1cccc(NC(=O)c2ccc(Br)o2)c1 10300 nM
CC(=O)Nc1cccc(C(=O)Nc2ccccc2C(=O)O)c1 20600 nM
C/C(=N\NC(=O)c1ccccc1NC(=O)c1ccc(Cl)cc1)c1ccncc1 4.6 nM
CCn1c(C)nc2cc(-c3nc4n(n3)Cc3ccccc3-4)ccc21 14.6 nM
O=C(O)c1ccc(NC(=O)c2ccccc2NC(=O)c2ccccc2Cl)cc1 16300 nM
Cc1ccc(C(=O)O/N=C(\N)c2ccccn2)c(Cl)c1 4.6 nM
CCOc1ccc2nc(NC(=O)c3ccccn3)sc2c1 163 nM
O=C(O)c1cccc(NC(=O)c2ccc(Cl)c(S(=O)(=O)N3CCCCCC3)c2)c1 2910 nM
COc1ccc(C(=O)Nc2ccccc2C(=O)Nc2ccc(C(=O)O)cc2)cc1 517 nM
O=C(Nc1cccc(-c2nc3ccccc3s2)c1)c1cc(-n2cnnc2)ccc1Cl 3660 nM
O=C(Nc1ccccc1C(=O)O)c1cccc(NC(=O)c2ccccc2Cl)c1 14600 nM

Potency, inactive:
Cc1ccc(C(=O)Nc2ccc(C(=O)O)cc2)cc1S(=O)(=O)Nc1ccccc1
O=C(O)c1ccc(NC(=O)c2cc(S(=O)(=O)N3CCCCC3)c(Cl)cc2Cl)cc1
COc1cc(OC)cc(C(=O)Nc2ccccc2-c2nc3ccccc3s2)c1
Cc1cccc(NS(=O)(=O)c2cccc(C(=O)Nc3cccc(C(=O)O)c3)c2)c1
COc1ccc(-c2nc3ccccc3s2)cc1NC(=O)c1ccc(F)cc1
COc1ccc2nc(NC(=O)CCc3nc(-c4ccccc4F)no3)sc2c1
Cc1ccc(NS(=O)(=O)c2ccc(Cl)c(C(=O)Nc3cccc(C(=O)O)c3)c2)cc1
